High-throughput results from PubChem BioAssay.
aSyn UTR act: Activators via SNCA 5'UTR binding, MLPCN. alpha-synuclein 5'UTR reporter, activators screen. activity score, % (tested at 7.5 µM), hits read low. 300,000 tested, 7.1% active. AID 1814; in the data active = activity score below about -60%
Each line names hits and unclear results; the compound was inactive in the other large screens. The entries come from a sample that favours hits as a whole.

CC(=Nc1ccc(Br)cc1)c1sc2ccccc2c1O	aSyn UTR act -125
N/C(=N\OC(=O)c1cccc(Cl)c1)c1cccnc1	aSyn UTR act -114
O=[N+]([O-])c1cc([N+](=O)[O-])c2cc3ccccc3nc2c1	aSyn UTR act -176.0
CCOc1ccc(/C=N/n2c(C)nc3ccccc3c2=O)cc1	aSyn UTR act -67
COc1cc(/C=N/NC(=O)COc2ccc(C)cc2)ccc1OC(=O)c1cccs1	aSyn UTR act -64.7
COc1cccc(N/C(C)=C/C(=O)c2ccc(Br)cc2)c1	aSyn UTR act -172.0
CC(=O)Nc1cccc(C(=O)/C=C/c2ccc(N(C)C)cc2)c1	aSyn UTR act -71
O=C(NCc1ccccc1Cl)c1ccc2ccccc2n1	aSyn UTR act -121
CCN1CCN(C(=O)/C=C/c2c(F)cccc2Cl)CC1	aSyn UTR act -90.0
N#CC1=C(N)Oc2cc(N)ccc2C1c1cccc(F)c1 (stereo not drawn)	aSyn UTR act -137.5
O=C(Nc1ccc(F)c(Cl)c1)c1ccc2c(c1)OCO2	aSyn UTR act -210.9
COc1ccc2nc(NC(=O)Nc3ccccc3OC)sc2c1	aSyn UTR act -88.8
NC(=O)c1cc2ccccc2o/c1=N/NC(=O)c1cccs1	aSyn UTR act -63.4
O=C(/C=C/c1c(F)cccc1Cl)N1CCc2ccccc2C1	aSyn UTR act -85.1
C/C(CC(=O)Nc1ccc(F)cc1F)=N\NC(=O)C(=O)N1CCCCC1	aSyn UTR act -68
CCCOc1ccc(-c2c(=O)n(O)c3ccccc3[n+]2[O-])cc1	aSyn UTR act -176.4
CCc1ccc2nc(NC(=O)C3CSC4(C)CCC(=O)N34)sc2c1 (stereo not drawn)	aSyn UTR act -107.4
Cc1ccn2c(c1)nc(=S)n2C(=O)c1ccccc1	aSyn UTR act -100
Cc1cc(C(=O)Nc2ccc(Br)cc2)cs1	aSyn UTR act -130
Cc1cc(/C=C2\Cc3ccccc3C2=O)c(C)n1-c1ccccc1	none
CCOc1ccccc1C(=O)Nc1c[nH]c(=O)[nH]c1=O	none
O=C(Cc1cccs1)N/N=C/C(Br)=C/c1ccccc1	aSyn UTR act -258
CCCCC1CCC(c2nc(-c3cccnc3)no2)CC1 (stereo not drawn)	aSyn UTR act -92
Cc1cc(C)c2c(N)c(C(=O)N/N=C/c3cccs3)sc2n1	aSyn UTR act -140
CCOC(=O)c1cc(C)n(CCc2ccccc2)c1C	aSyn UTR act -69
COc1ccc(-c2cc3ncc(-c4ccccc4)c(N)n3n2)cc1	aSyn UTR act -95.9
N/C(=N\OC(=O)c1cc([N+](=O)[O-])ccc1Cl)c1ccccn1	aSyn UTR act -82
COc1ccc(CN=C2Nc3ccccc3CS2)cc1	aSyn UTR act -84.7
c1ccn2c(c1)nc1c2nc2ccccn21	aSyn UTR act -189.2
Cc1ccc(O)c(-c2cc3ccccc3[nH]2)c1	aSyn UTR act -131
CCCNC(=O)C(=O)Nc1ccc2c(c1)N(S(=O)(=O)c1cccs1)CCC2	aSyn UTR act -79
CN(C)c1ccc(-c2nnn(Cc3ccccc3Br)n2)cc1	aSyn UTR act -66
CCCCC(=O)Nc1cnc(NC(=O)c2cccs2)cc1C	aSyn UTR act -127
COc1ccc(CNc2nc3ccccc3n2C)c(OC)c1	aSyn UTR act -88
CCOc1ccccc1N1CCN(C(=O)c2cn(CC3CCCCC3)nn2)CC1	aSyn UTR act -84
COc1ccc(-c2csc(Nc3ccccn3)n2)cc1OC	aSyn UTR act -169.5
Cc1ccc(Nc2nc(-c3cccnc3)cs2)cc1Cl	aSyn UTR act -175
O=c1oc2ccccc2c(Nc2ccc3ccccc3c2)c1[N+](=O)[O-]	aSyn UTR act -94
O=C(Cn1cnc2ccccc2c1=O)c1ccc(Cl)cc1	aSyn UTR act -90.3
O=C1c2ccccc2C(=O)N1CCOc1ccccc1Cl	aSyn UTR act -105
CC(=O)c1cccc(NC(=O)c2sc(Cl)nc2C)c1	aSyn UTR act -65
Cn1c(/C=C/c2ccc(Cl)cc2)nc2ccccc2c1=O	aSyn UTR act -181
CCOC(=O)c1cc(-c2ccccc2)nn1Cc1cc(CC)no1	aSyn UTR act -100.2
CN=C(c1ccc(C)cc1)n1c(=S)nc(-c2ccc(C)cc2)n(C)c1=S	aSyn UTR act -149.1
Fc1cccc(F)c1CSc1nc2ccccc2[nH]1	aSyn UTR act -127
COc1cc(C2Nc3ccc4ncccc4c3C3=C2C(=O)CCC3)ccc1O (stereo not drawn)	aSyn UTR act -102
CCc1nc2ccc(C(=O)O)cc2nc1CC	aSyn UTR act -62.9
COc1ccccc1-c1nc(-c2ccncc2)no1	aSyn UTR act -123
O=C(NCC(=O)N1CCN(c2ccccc2O)CC1)c1cccs1	aSyn UTR act -63
c1ccc(OCc2nc(-c3cccs3)no2)cc1	aSyn UTR act -173
Cc1nc2ccc(NC(=O)Cc3ccsc3)cc2s1	aSyn UTR act -108
NC(=O)C1(N2CCCCC2)CCN(C2CC(=O)NC2=O)CC1 (stereo not drawn)	aSyn UTR act -86
CCOc1ccc(CCNC(=O)c2nnn(CC(=O)Nc3ccc(C)cc3)c2N)cc1OCC	aSyn UTR act -71
c1ccc(CCc2nc(-c3ccccc3)no2)cc1	aSyn UTR act -192
C=CCn1c(C)cc(C2=NNC(=NC(C)(C)C)SC2)c1C	none
O=C(Nc1nnc(-c2ccccc2Cl)s1)c1ccccc1F	aSyn UTR act -173
Cc1ccc(C2=NNC(C(O)C(O)C(O)C(O)CO)S2)cc1 (stereo not drawn)	aSyn UTR act -103.2
CC1=NN(c2ccccc2)C(=O)C1C(=O)C(=O)Nc1ccc(F)cc1 (stereo not drawn)	aSyn UTR act -168
O=C(c1cc2cc3ccc(Cl)cc3nc2o1)N1CCCCCC1	aSyn UTR act -94.8
CC(=O)N(c1ccccc1)c1nnc(-c2cnc(C)cn2)s1	aSyn UTR act -82.5
COc1cccc2cc(-c3ccccc3)c(=O)oc12	aSyn UTR act -113
CC1CCCCN1C(=O)CSc1nnc(-c2cccs2)o1 (stereo not drawn)	aSyn UTR act -108
COc1ccc(Cl)cc1C(=O)Nc1nc2ccccc2[nH]1	none
COc1cccc(-c2cc(=O)c3cc(NC(=O)c4ccc(Cl)cc4)ccc3[nH]2)c1	aSyn UTR act -68.4
COC(=O)c1[nH]c2ccc(Br)cc2c1NC(=O)CN1CCN(C2CCCCC2)CC1	none
COc1ccc(/C=N/N=C(\N)c2nonc2N)cc1OC	aSyn UTR act -93.3
CCN(CC)CCSc1nnc2c3ccccc3n(CCc3ccccc3)c2n1	aSyn UTR act -106
COCCC(=O)N1CCC(C(=O)Nc2ccc(Oc3ccccc3)nc2)CC1	aSyn UTR act -76.8
CCOc1ccccc1C(=O)Nc1cccc(-c2ccc(N3CCOCC3)nn2)c1	aSyn UTR act -127
CCCSc1nnc(NC(=O)c2ccco2)s1	aSyn UTR act -81
Cc1ccc(C)c(/C=N/Nc2nc3ccccc3c(=O)n2O)c1	aSyn UTR act -85
Cc1cc(C(=O)OCc2nc3ccccc3s2)c(C)o1	aSyn UTR act -126
O=C(Nc1ccc2c(c1)OCCO2)c1cccs1	aSyn UTR act -76
CCCc1nnc(NC(=O)c2c(O)c3c([nH]c2=O)CCCC3)s1	aSyn UTR act -75.0
CCN(CC)C(=O)Cn1cc(S(=O)(=O)CC(=O)Nc2ccc3c(c2)OCCO3)c2ccccc21	aSyn UTR act -81.8
O=C(NC1CCCC1)c1ccc([N+](=O)[O-])s1	aSyn UTR act -153
COc1ccc(-n2c(=S)[nH]c3cc(C(=O)Nc4ccc(F)cc4)ccc3c2=O)c(OC)c1	aSyn UTR act -141.9
O=C(COc1ccccc1)Nc1cccc(-c2cn3cccnc3n2)c1	aSyn UTR act -84
Cc1cc(C(=O)Nc2sc(C)c(-c3ccc(F)cc3)c2C(N)=O)no1	aSyn UTR act -200
CC(=O)c1ccc(OCc2cc(C(=O)NCCn3nc(C)cc3C)no2)cc1	aSyn UTR act -68
COc1cc(/C=N/NC(=O)c2cc(-c3cccn3C)n[nH]2)cc(OC)c1OC	aSyn UTR act -71
COc1ccccc1C(=O)Nc1ccc2c(c1)nc(CCNC(=O)c1ccco1)n2C	aSyn UTR act -295
CC(=O)Nc1sc(N/N=C\c2ccc(O)cc2)nc1-c1cccs1	aSyn UTR act -100
